According to publication PMC7862700, “An all-to-all approach to the identification of sequence-specific readers for epigenetic DNA modifications on cytosine”:

How the values were obtained:
Assay in all cases: DAPPL (digital affinity profiling via proximity ligation, sequencing); 10 mM Tris-HCl pH 7.5, 50 mM NaCl, 1 mM DTT, 4% glycerol, room temperature, 30 min; GST-TFs on glutathione beads, 16-mer random dsDNA library, 0.1% formaldehyde crosslink after washing; high values mean tight binding
[1] = target: T1, FEV (Homo sapiens, UniProt Q99581 1-238); conditions: protein: recombinant; tags: N-terminal GST; dsDNA, one strand shown
T1 sequence: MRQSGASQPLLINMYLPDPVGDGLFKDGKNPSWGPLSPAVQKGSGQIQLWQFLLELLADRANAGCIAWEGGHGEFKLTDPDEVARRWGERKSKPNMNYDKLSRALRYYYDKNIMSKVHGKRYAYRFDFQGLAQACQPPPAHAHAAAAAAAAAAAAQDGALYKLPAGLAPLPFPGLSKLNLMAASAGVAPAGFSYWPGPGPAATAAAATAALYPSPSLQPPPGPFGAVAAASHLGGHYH
In short: (§1)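 Pools of DNA-barcoded human transcription factors, expressed in yeast as GST fusions on glutathione beads and combined with a tag-only sample, were incubated with 200 nmole of a 16-mer random double-stranded DNA library. Incubation took 30 min at room temperature in Tris/NaCl/DTT/glycerol buffer and was followed by washing, 0.1% formaldehyde crosslinking, proximity ligation (BsaI/T4 ligase, 1 h, 37 °C), PCR amplification and sequencing on an Illumina NextSeq500. Binding signal is the ratio of a hexamer's read frequency for a factor to its frequency for the tag-only sample.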

[2] = target: ETV5 (Homo sapiens, UniProt P41161 1-510); conditions: protein: recombinant; tags: N-terminal GST; dsDNA, one strand shown
In short: as §1

[3] = target: HSF1 (Homo sapiens, UniProt Q00613 1-529); conditions: protein: recombinant; tags: N-terminal GST; chain copies: 3; dsDNA, one strand shown
In short: as §1

[4] = target: T2, SPIC (Homo sapiens, UniProt Q8N5J4 1-248); conditions: protein: recombinant; tags: N-terminal GST; dsDNA, one strand shown
T2 sequence: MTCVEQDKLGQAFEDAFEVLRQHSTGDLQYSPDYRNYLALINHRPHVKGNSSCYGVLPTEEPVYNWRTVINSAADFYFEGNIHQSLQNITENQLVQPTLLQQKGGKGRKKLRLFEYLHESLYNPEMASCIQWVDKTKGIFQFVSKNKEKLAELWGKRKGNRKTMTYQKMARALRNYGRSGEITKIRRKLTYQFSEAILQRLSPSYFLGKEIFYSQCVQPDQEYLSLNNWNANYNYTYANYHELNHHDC
In short: as §1

[5] = target: ELF4 (Homo sapiens, UniProt Q99607 1-663); conditions: protein: recombinant; tags: N-terminal GST; dsDNA, one strand shown
In short: as §1

[6] = target: T3, ELK4 (Homo sapiens, UniProt P28324-2 1-405); conditions: protein: recombinant; tags: N-terminal GST; dsDNA, one strand shown
T3 sequence: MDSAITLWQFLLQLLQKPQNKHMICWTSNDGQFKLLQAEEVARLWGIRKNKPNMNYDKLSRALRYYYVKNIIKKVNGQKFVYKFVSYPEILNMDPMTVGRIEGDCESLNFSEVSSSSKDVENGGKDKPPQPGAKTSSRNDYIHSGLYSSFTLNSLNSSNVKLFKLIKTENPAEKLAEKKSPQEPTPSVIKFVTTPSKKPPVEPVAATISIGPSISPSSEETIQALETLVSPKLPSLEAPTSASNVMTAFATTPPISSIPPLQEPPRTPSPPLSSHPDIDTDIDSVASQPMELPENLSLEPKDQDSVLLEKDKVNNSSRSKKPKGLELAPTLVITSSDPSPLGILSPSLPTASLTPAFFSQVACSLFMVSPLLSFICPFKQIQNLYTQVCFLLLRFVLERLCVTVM
In short: as §1

[7] = target: T4, ETV2 (Homo sapiens, UniProt O00321 1-342); conditions: protein: recombinant; tags: N-terminal GST; dsDNA, one strand shown
T4 sequence: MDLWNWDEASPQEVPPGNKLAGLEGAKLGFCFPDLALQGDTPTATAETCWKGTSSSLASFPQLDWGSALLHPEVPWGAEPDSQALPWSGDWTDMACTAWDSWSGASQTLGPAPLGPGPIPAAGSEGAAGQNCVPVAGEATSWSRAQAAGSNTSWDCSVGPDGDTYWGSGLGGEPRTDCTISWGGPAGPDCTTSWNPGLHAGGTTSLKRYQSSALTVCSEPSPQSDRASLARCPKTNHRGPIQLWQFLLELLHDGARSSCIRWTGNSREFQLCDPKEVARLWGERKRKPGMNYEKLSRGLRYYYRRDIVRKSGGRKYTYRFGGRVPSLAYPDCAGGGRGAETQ
In short: as §1

[8] = target: T5, ELF3 (Homo sapiens, UniProt P78545 1-371); conditions: protein: recombinant; tags: N-terminal GST; dsDNA, one strand shown
T5 sequence: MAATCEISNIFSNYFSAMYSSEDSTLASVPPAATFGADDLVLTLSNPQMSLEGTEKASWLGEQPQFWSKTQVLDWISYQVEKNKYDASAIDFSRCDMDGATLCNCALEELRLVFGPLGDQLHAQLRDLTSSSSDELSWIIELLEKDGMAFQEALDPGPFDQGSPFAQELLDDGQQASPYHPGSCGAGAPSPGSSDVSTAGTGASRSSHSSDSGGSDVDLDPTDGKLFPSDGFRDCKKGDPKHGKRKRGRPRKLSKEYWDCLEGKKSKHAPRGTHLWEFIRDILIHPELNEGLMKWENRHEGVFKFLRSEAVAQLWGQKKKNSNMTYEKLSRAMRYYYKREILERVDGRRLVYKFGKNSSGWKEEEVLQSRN
In short: as §1

[9] = target: CRX (Homo sapiens, UniProt O43186 1-299); conditions: protein: recombinant; tags: N-terminal GST; dsDNA, one strand shown
In short: as §1

[10] = target: ETV1 (Homo sapiens, UniProt P50549 1-477); conditions: protein: recombinant; tags: N-terminal GST; dsDNA, one strand shown
In short: as §1

Chain of HSF1 (Q00613 whole entry): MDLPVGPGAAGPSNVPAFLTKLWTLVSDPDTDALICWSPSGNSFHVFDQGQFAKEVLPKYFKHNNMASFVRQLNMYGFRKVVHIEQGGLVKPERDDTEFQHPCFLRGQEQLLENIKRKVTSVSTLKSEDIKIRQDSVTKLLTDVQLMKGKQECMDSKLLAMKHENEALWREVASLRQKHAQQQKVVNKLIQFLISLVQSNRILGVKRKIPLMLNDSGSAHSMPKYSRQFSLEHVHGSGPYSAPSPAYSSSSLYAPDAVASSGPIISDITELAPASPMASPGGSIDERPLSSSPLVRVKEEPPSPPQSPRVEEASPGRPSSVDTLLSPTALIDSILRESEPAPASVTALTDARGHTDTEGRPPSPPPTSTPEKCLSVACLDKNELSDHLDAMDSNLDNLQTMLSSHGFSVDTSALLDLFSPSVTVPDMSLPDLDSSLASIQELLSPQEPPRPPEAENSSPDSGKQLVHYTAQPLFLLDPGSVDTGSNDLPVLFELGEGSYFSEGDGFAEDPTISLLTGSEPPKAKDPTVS
Chain of CRX (O43186 whole entry): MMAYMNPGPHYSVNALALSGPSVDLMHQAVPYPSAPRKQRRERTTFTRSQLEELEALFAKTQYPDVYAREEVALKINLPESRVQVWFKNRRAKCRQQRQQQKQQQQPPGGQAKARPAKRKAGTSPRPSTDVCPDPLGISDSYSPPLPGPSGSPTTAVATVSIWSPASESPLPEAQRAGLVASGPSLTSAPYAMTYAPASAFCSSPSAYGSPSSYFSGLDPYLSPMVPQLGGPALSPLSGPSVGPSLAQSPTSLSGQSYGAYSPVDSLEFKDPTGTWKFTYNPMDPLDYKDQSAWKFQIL
Chain of ETV1 (P50549 whole entry): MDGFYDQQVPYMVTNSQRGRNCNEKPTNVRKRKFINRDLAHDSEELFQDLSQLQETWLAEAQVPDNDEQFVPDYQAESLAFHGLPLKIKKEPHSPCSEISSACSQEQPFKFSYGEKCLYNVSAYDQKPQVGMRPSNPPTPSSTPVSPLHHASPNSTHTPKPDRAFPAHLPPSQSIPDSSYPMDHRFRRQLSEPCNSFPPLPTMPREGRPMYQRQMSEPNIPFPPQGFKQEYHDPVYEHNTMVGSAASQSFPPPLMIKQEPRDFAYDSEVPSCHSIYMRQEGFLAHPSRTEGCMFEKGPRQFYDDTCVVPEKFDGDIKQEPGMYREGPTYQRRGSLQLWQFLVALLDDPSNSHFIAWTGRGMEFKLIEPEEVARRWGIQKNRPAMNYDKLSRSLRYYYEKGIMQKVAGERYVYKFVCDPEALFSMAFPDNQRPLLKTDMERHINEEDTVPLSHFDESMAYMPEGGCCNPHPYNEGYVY
Chain of ETV5 (P41161 whole entry): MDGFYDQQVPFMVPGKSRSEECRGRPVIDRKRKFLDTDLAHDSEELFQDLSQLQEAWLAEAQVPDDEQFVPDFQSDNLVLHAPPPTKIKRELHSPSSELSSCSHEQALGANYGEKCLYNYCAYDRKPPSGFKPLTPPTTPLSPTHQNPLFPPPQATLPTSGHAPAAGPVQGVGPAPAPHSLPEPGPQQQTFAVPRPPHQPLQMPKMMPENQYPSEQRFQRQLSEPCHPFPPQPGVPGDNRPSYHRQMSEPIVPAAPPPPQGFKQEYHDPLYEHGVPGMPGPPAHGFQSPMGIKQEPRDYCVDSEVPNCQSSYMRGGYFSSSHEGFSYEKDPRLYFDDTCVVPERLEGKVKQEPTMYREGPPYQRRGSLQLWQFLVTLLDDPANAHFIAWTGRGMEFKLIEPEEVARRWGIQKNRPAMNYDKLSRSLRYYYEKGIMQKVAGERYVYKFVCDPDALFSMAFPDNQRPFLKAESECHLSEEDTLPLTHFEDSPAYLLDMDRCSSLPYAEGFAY
Chain of ELF4 (Q99607 whole entry): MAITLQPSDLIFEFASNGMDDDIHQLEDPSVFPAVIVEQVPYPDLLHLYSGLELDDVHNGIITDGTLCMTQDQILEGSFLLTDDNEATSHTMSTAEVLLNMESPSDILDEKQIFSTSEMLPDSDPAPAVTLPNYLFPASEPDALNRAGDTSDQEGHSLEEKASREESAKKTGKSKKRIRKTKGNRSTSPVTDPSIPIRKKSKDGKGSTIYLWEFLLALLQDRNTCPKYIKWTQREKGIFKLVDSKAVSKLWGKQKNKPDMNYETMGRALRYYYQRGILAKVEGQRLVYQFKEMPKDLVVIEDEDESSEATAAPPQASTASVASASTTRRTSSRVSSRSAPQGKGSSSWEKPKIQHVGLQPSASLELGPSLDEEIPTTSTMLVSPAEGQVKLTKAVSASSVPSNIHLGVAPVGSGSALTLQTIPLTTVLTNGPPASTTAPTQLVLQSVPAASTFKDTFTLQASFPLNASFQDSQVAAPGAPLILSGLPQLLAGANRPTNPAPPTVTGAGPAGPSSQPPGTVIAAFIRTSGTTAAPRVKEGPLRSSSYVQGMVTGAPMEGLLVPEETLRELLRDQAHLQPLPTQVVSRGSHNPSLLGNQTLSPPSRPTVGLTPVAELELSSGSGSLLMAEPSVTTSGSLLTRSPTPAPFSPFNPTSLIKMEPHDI

## TGGTAA
[1]
  binding signal: 1.15 fold enrichment (6-mer frequency, TF over GST control)
[2]
  binding signal: 1.23 fold enrichment (6-mer frequency, TF over GST control)
[3]
  binding signal: 1.45 fold enrichment (6-mer frequency, TF over GST control)
[4]
  binding signal: 1.09 fold enrichment (6-mer frequency, TF over GST control)
[5]
  binding signal: 1.23 fold enrichment (6-mer frequency, TF over GST control)
[6]
  binding signal: 1.39 fold enrichment (6-mer frequency, TF over GST control)
[7]
  binding signal: 1.3 fold enrichment (6-mer frequency, TF over GST control)
[8]
  binding signal: 1.15 fold enrichment (6-mer frequency, TF over GST control)
[9]
  binding signal: 1.51 fold enrichment (6-mer frequency, TF over GST control)
[10]
  binding signal: 1.27 fold enrichment (6-mer frequency, TF over GST control)

## TCCCCT
[1]
  binding signal: 1.71 fold enrichment (6-mer frequency, TF over GST control)
[2]
  binding signal: 1.72 fold enrichment (6-mer frequency, TF over GST control)
[3]
  binding signal: 1.56 fold enrichment (6-mer frequency, TF over GST control)
[4]
  binding signal: 1.88 fold enrichment (6-mer frequency, TF over GST control)
[5]
  binding signal: 1.83 fold enrichment (6-mer frequency, TF over GST control)
[6]
  binding signal: 1.55 fold enrichment (6-mer frequency, TF over GST control)
[7]
  binding signal: 1.57 fold enrichment (6-mer frequency, TF over GST control)
[8]
  binding signal: 1.78 fold enrichment (6-mer frequency, TF over GST control)
[9]
  binding signal: 1.92 fold enrichment (6-mer frequency, TF over GST control)
[10]
  binding signal: 1.75 fold enrichment (6-mer frequency, TF over GST control)

## CTGCCT
[1]
  binding signal: 1.2 fold enrichment (6-mer frequency, TF over GST control)
[2]
  binding signal: 1.18 fold enrichment (6-mer frequency, TF over GST control)
[3]
  binding signal: 1.13 fold enrichment (6-mer frequency, TF over GST control)
[4]
  binding signal: 1.07 fold enrichment (6-mer frequency, TF over GST control)
[5]
  binding signal: 1.21 fold enrichment (6-mer frequency, TF over GST control)
[6]
  binding signal: 1.14 fold enrichment (6-mer frequency, TF over GST control)
[7]
  binding signal: 1.15 fold enrichment (6-mer frequency, TF over GST control)
[8]
  binding signal: 1.17 fold enrichment (6-mer frequency, TF over GST control)
[9]
  binding signal: 1.11 fold enrichment (6-mer frequency, TF over GST control)
[10]
  binding signal: 1.24 fold enrichment (6-mer frequency, TF over GST control)

## CATTCC
[1]
  binding signal: 1.21 fold enrichment (6-mer frequency, TF over GST control)
[2]
  binding signal: 1.29 fold enrichment (6-mer frequency, TF over GST control)
[3]
  binding signal: 1.67 fold enrichment (6-mer frequency, TF over GST control)
[4]
  binding signal: 1.11 fold enrichment (6-mer frequency, TF over GST control)
[5]
  binding signal: 1.27 fold enrichment (6-mer frequency, TF over GST control)
[6]
  binding signal: 1.28 fold enrichment (6-mer frequency, TF over GST control)
[7]
  binding signal: 1.31 fold enrichment (6-mer frequency, TF over GST control)
[8]
  binding signal: 1.2 fold enrichment (6-mer frequency, TF over GST control)
[9]
  binding signal: 1.07 fold enrichment (6-mer frequency, TF over GST control)
[10]
  binding signal: 1.19 fold enrichment (6-mer frequency, TF over GST control)

## TTCACT
[1]
  binding signal: 1.4 fold enrichment (6-mer frequency, TF over GST control)
[2]
  binding signal: 1.31 fold enrichment (6-mer frequency, TF over GST control)
[3]
  binding signal: 1.13 fold enrichment (6-mer frequency, TF over GST control)
[4]
  binding signal: 1.16 fold enrichment (6-mer frequency, TF over GST control)
[5]
  binding signal: 1.34 fold enrichment (6-mer frequency, TF over GST control)
[6]
  binding signal: 1.42 fold enrichment (6-mer frequency, TF over GST control)
[7]
  binding signal: 1.39 fold enrichment (6-mer frequency, TF over GST control)
[8]
  binding signal: 1.2 fold enrichment (6-mer frequency, TF over GST control)
[9]
  binding signal: 1.1 fold enrichment (6-mer frequency, TF over GST control)
[10]
  binding signal: 1.33 fold enrichment (6-mer frequency, TF over GST control)

## CAATAT
[1]
  binding signal: 1.25 fold enrichment (6-mer frequency, TF over GST control)
[2]
  binding signal: 1.33 fold enrichment (6-mer frequency, TF over GST control)
[3]
  binding signal: 1.11 fold enrichment (6-mer frequency, TF over GST control)
[4]
  binding signal: 1.23 fold enrichment (6-mer frequency, TF over GST control)
[5]
  binding signal: 1.28 fold enrichment (6-mer frequency, TF over GST control)
[6]
  binding signal: 1.31 fold enrichment (6-mer frequency, TF over GST control)
[7]
  binding signal: 1.29 fold enrichment (6-mer frequency, TF over GST control)
[8]
  binding signal: 1.28 fold enrichment (6-mer frequency, TF over GST control)
[9]
  binding signal: 1.15 fold enrichment (6-mer frequency, TF over GST control)
[10]
  binding signal: 1.27 fold enrichment (6-mer frequency, TF over GST control)

## CTCTGT
[1]
  binding signal: 1.39 fold enrichment (6-mer frequency, TF over GST control)
[2]
  binding signal: 1.42 fold enrichment (6-mer frequency, TF over GST control)
[3]
  binding signal: 1.15 fold enrichment (6-mer frequency, TF over GST control)
[4]
  binding signal: 1.5 fold enrichment (6-mer frequency, TF over GST control)
[5]
  binding signal: 1.33 fold enrichment (6-mer frequency, TF over GST control)
[6]
  binding signal: 1.5 fold enrichment (6-mer frequency, TF over GST control)
[7]
  binding signal: 1.39 fold enrichment (6-mer frequency, TF over GST control)
[8]
  binding signal: 1.4 fold enrichment (6-mer frequency, TF over GST control)
[9]
  binding signal: 1.18 fold enrichment (6-mer frequency, TF over GST control)
[10]
  binding signal: 1.43 fold enrichment (6-mer frequency, TF over GST control)
